The full ranking holds about 18,000 sequences; the median of “log2 normalized intensity” is about 0.36, and the highest 2% start at about 7.3. The full list was thinned out, with the highest values kept by preference.

The assay concerns the target T1, HNF4alpha8 (COS-7 nuclear extract) (Homo sapiens, UniProt P41235-5 1-452).
T1 sequence: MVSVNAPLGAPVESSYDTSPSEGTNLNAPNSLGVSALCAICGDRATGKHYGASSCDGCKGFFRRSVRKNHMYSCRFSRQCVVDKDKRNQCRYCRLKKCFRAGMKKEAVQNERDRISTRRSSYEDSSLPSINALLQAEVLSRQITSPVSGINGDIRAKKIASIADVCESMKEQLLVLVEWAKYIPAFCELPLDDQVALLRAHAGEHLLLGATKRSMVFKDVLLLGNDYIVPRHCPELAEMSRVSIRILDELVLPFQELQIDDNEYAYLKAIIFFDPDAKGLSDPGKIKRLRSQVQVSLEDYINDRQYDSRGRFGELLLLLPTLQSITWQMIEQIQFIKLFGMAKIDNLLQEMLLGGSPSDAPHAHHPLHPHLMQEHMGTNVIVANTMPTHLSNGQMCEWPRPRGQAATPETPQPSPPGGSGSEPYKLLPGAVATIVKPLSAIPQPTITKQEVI
Nature of the assay: protein-binding microarray; COS-7 nuclear extract on double-stranded Agilent 4x180k PBM; binding buffer, salt, pH and temperature not given in the material; high values mean tight binding. The conditions noted are these: chain copies: 2; label: 3' end of strand 1 on the slide; dsDNA, one strand shown. The method in brief:
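The binding signal is Agilent software's gProcessedSignal after background correction and normalization. Arrays were a custom Agilent SurePrint G3 4x180k design of double-stranded ~60-nt oligonucleotides with ~44,000 test sequences in quadruplicate, probed with nuclear extracts of COS-7 cells transiently expressing a human HNF4α isoform. Scans were made at 2-µm resolution on an Agilent G2565CA scanner.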
As to “CCTGCTTCCAGGCTTGTACCTTGACCTTCTGCCTAGGGAGATTAGAGTATCGGTCGA”, the binding signal turned out to be 7.46 log2 normalized intensity.
As for “TTAAGAACTGGAGTAAAGGTCACTCTTGCTGCCTAGGGAGATTAGAGTATCGGTCGA”, the figure is 3.94 log2 normalized intensity; as for “AAAGGTCATCGCACCGGCAGGGGAGAACTTGCCTAGGGAGATTAGAGTATCGGTCGA”, 1.24 log2 normalized intensity.
Consider “AAAGCTGGCTGGCGGCTAGTGTACAGGTGAGCCTAGGGAGATTAGAGTATCGGTCGA”, for which the binding signal was found to be 0.565 log2 normalized intensity.
Turning to “GAGATGAGGCTCAGACCTGACCTTTGGATTGCCTAGGGAGATTAGAGTATCGGTCGA”, the binding signal turned out to be 8.85 log2 normalized intensity.
In the case of “GTGGTCCTAAAATTGACCTTTGATCACTCAGCCTAGGGAGATTAGAGTATCGGTCGA” it was 10.2 log2 normalized intensity.
“GACACTTCCAGCCAAACCAGGTCATGCATTGCCTAGGGAGATTAGAGTATCGGTCGA”: the binding signal turned out to be 0.387 log2 normalized intensity.
In the case of “GCCAAAGGTCAGAGTTGAACCCTTGGGGCTGCCTAGGGAGATTAGAGTATCGGTCGA” it was 4.38 log2 normalized intensity; in that of “CAACTGACATCTGGAAATGTTTGTAGGGACGCCTAGGGAGATTAGAGTATCGGTCGA”, 0.67 log2 normalized intensity; in that of “TCCTTTTCTTTCACATACAAAATTTACTTTGCCTAGGGAGATTAGAGTATCGGTCGA”, 1.75 log2 normalized intensity.
For the sequence “CTTGGGGTCAAAGTACATCCCCTAAAACATGCCTAGGGAGATTAGAGTATCGGTCGA”, the binding signal came to 6.61 log2 normalized intensity.
In the case of “CTGTGCTTTGTTTACTTAACCTTTGATCATGCCTAGGGAGATTAGAGTATCGGTCGA”, the binding signal turned out to be 7.84 log2 normalized intensity.
On to “TGACAACTGAATGTGACCTTTTGGACCACAGCCTAGGGAGATTAGAGTATCGGTCGA”, for which the binding signal turned out to be 7.4 log2 normalized intensity.
In the case of “CAAACGAGACTTTGGACTTTGGACTTGGGAGCCTAGGGAGATTAGAGTATCGGTCGA” it was 10.9 log2 normalized intensity; in that of “TATTCCTTGTCCTTGACCCTTCCTCCCATTGCCTAGGGAGATTAGAGTATCGGTCGA”, 4.01 log2 normalized intensity; in that of “GGAGTGTGGGGTGGTGTCAGGAGTACAGGTGCCTAGGGAGATTAGAGTATCGGTCGA”, 1.12 log2 normalized intensity.
For “AATGTGCCCTTTGACCTCTCTCTCCTAACTGCCTAGGGAGATTAGAGTATCGGTCGA”, the binding signal is 7.21 log2 normalized intensity.
In the case of “GTCCATCACCTGGCTCTGAAAAACAAAATGGCCTAGGGAGATTAGAGTATCGGTCGA” it was -0.567 log2 normalized intensity.
On to “TTTGCCATTTGGAGAGAGTTTGGCCCCAGTGCCTAGGGAGATTAGAGTATCGGTCGA”, for which the binding signal came out at 2.83 log2 normalized intensity.
As for “CTGCTTTTATGACCTTTGACTGCAGAAGATGCCTAGGGAGATTAGAGTATCGGTCGA”, the figure is 6.33 log2 normalized intensity; as for “CGGGTATGTGGGGCGTGTGTTAGACTTTGGGCCTAGGGAGATTAGAGTATCGGTCGA”, 4.91 log2 normalized intensity.
In the case of “GTCAAAACTTTGTTTGAGTTCCAAAGTCCAGCCTAGGGAGATTAGAGTATCGGTCGA” it was 7.18 log2 normalized intensity; in that of “AAATCATGGATCTGTGCTCAGATCCTGCTCGCCTAGGGAGATTAGAGTATCGGTCGA”, -0.984 log2 normalized intensity; in that of “TGTGTCAAAGGTCACTTAGTCCCTAAGTCTGCCTAGGGAGATTAGAGTATCGGTCGA”, 5.26 log2 normalized intensity.
In the case of “CTTTGTAGCACTTTGGACCTCCACTTTGGAGCCTAGGGAGATTAGAGTATCGGTCGA” it was 3.36 log2 normalized intensity.
For “CCCAGGGACTTTGGCCTTACTTGGCCTGTTGCCTAGGGAGATTAGAGTATCGGTCGA”, the binding signal came to 3.01 log2 normalized intensity.
In the case of “GGATGCCCTTTGACCTCTGCTTCCTGCTACGCCTAGGGAGATTAGAGTATCGGTCGA” it was 6.5 log2 normalized intensity; in that of “TGCCCTTTGCCTGGTGATCTTTGTTAGACCGCCTAGGGAGATTAGAGTATCGGTCGA”, 3.02 log2 normalized intensity; in that of “CTCCTGTTTGTATTCCTTGTCCTTGACCCTGCCTAGGGAGATTAGAGTATCGGTCGA”, 4.96 log2 normalized intensity.
Take “TGATTATTTGTGAAGGCATTATTGGTGAAAGCCTAGGGAGATTAGAGTATCGGTCGA”: the binding signal is 0.974 log2 normalized intensity.
“CTTTGAAATGTCCTGAGTGATTGTAGTGTCGCCTAGGGAGATTAGAGTATCGGTCGA”: the binding signal was 1.86 log2 normalized intensity.
In the case of “AGTCTTGAGTCCCAAAGTCCAAAGGCAGTCGCCTAGGGAGATTAGAGTATCGGTCGA” it was 3.61 log2 normalized intensity.
In the case of “TCATGGCTCACTGCACCTTGACCTCCTGGGGCCTAGGGAGATTAGAGTATCGGTCGA” it was 5.78 log2 normalized intensity.
As for “GACTGACCTTTGATCATTTGAGGGTGACACGCCTAGGGAGATTAGAGTATCGGTCGA”, the figure is 6.1 log2 normalized intensity; as for “CTTTTGAGTTTCTACCATAGACCCTGTTGGGCCTAGGGAGATTAGAGTATCGGTCGA”, 0.898 log2 normalized intensity; as for “TTTTCCTTGGCTGTGCTGCCCTTTGCCCTTGCCTAGGGAGATTAGAGTATCGGTCGA”, 8.52 log2 normalized intensity.
For “ACCCTCTCTGGATGCAGGTCGCCGGGAAAAGCCTAGGGAGATTAGAGTATCGGTCGA”, the binding signal is 0.74 log2 normalized intensity.
Regarding “ATTCCTAAGTTCCAAAGGCCATCCACATTCGCCTAGGGAGATTAGAGTATCGGTCGA”, the binding signal stood at 2.4 log2 normalized intensity.
As to “TCTTTGATTAGGAAAGGGAACTCCCTGACCGCCTAGGGAGATTAGAGTATCGGTCGA”, the binding signal is 0.445 log2 normalized intensity.
In the case of “GATAACATCTGGACTTTACACAGACCTTTAGCCTAGGGAGATTAGAGTATCGGTCGA”, the binding signal worked out at 4.07 log2 normalized intensity.
Take “AGTTTGGTTTAAAGTTCAAGTCATAACTGGGCCTAGGGAGATTAGAGTATCGGTCGA”: the binding signal was 2.53 log2 normalized intensity.
As for “CCTTTTATTTTCTTATCTGCCTAGGCATTTGCCTAGGGAGATTAGAGTATCGGTCGA”, the figure is 1.58 log2 normalized intensity; as for “TTTATGACCTTTGACTGCAGAAGATAAGAAGCCTAGGGAGATTAGAGTATCGGTCGA”, 4.5 log2 normalized intensity.

Values taken from PMC10726135, “HNF4α isoforms regulate the circadian balance between carbohydrate and lipid metabolism in the liver”.
